Laboratory results published in PubChem BioAssay.
Activity calls are given as the source filed them. Unless noted, no rule for the calls is given here.

How the values were obtained:
[1] = compounds binding Alexa647 anti-His antibody – biochemical, small-molecule microarray, 635 nm fluorescence, artefact control for SMM control protein annotation, primary screen (AID 1128); conditions: higher = more signal;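 also: score merges feature fluorescence with signal-to-noise for each printed compound spot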
[2] = system: Human papillomavirus type 1a E7 protein (residues 1-88); assay: HPV1a E7 small-molecule binders, primary screen, biochemical, small-molecule microarray, residues 1-88, 635 nm (AID 1129); conditions: small-molecule microarray binding, fluorescence 635 nm; higher = more signal
[3] = biological target: Focal adhesion kinase 1 (Homo sapiens) (UniProt Q05397); assay: PTK2 protein binding on printed compound slides – biochemical, small-molecule microarray, 635/667 nm fluorescence, BSA, DTT, primary screen (AID 1130); conditions: 635 nm fluorescence, higher = more signal;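 also: composite of spot emission at 667 nm and signal to noise over triplicate slides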
[4] = system: Fibrinogen (Alexa647-labelled); assay: Alexa647-fibrinogen binding to printed small molecules – biochemical, small-molecule microarray, 635/667 nm fluorescence, artefact control for SMM control-protein annotation, profiling panel (AID 1131); conditions: fibrinogen-A647 binding fluorescence, higher = more signal;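 also: z-score merges 667 nm fluorescence with per-spot signal-to-noise over triplicate slides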
[5] = biological target: Follistatin (Homo sapiens) (UniProt P19883); assay: FST protein binding to printed compounds – biochemical, small-molecule microarray, 635/667 nm fluorescence, primary screen (AID 1132); conditions: 635 nm fluorescence, higher = more signal
[6] = biological target: Fibroblast growth factor 2 (Homo sapiens) (UniProt P09038); assay: basic fibroblast growth factor binding to printed compounds – biochemical, small-molecule microarray, 635/667 nm fluorescence, primary screen (AID 1133); conditions: FGF2, fluorescence 635/667, higher = more signal
[7] = JC-1 mitochondrial potential readout, lung cancer cells – cell-based, A549, JC-1 fluorescence, basal, 24 h, 100 nL, profiling panel (AID 1138); conditions: higher = more signal;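 also: A549 lung adenocarcinoma cells under basal conditions with no added stimulus; test concentration not given here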
Lefty1 = Lefty1 protein binding to printed compounds – biochemical, small-molecule microarray, 635/667 nm fluorescence, primary screen (AID 1139); conditions: fluorescence 635/667, higher = more signal
[8] = system: wheat germ agglutinin (Triticum aestivum), Alexa647-labelled; assay: Alexa647-WGA lectin binding to printed small molecules – biochemical, small-molecule microarray, 635/667 nm fluorescence, artefact control for SMM control-protein annotation, profiling panel (AID 1140); conditions: WGA-A647 binding, 635 nm fluorescence, higher = more signal;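 also: score merges 667 nm feature emission with signal to noise over triplicate slides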
[9] = biological target: Luciferin 4-monooxygenase (Photinus pyralis) (UniProt P08659); assay: inhibition of purified Photinus pyralis luciferase – biochemical, luminescence, purified enzyme, 2006 set, primary screen (AID 1141); conditions: purified firefly luciferase, SteadyGlo luminescence, 30 min; higher = more signal, called active from +8 up or from −8 down;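 also: cell-free assay with purified firefly luciferase at 100 ng per well in PBS; test concentration not given here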
[10] = system: Wnt5a (protein binding on small-molecule microarray); assay: small molecules binding Wnt5a protein – biophysical, small-molecule microarray, 635/667 nm fluorescence, primary screen (AID 1142); conditions: 635 nm fluorescence, higher = more signal;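 also: fluorescence read at 667 nm with signal to noise per printed feature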
[11] = ATP-based viability of Huh7 replicon cells – cell-based, CellTiter-Glo luminescence, basal, 48 h, cytotoxicity control for HCV replication inhibitor project, primary screen (AID 1143); conditions: higher = more signal, called active from +8 up or from −8 down;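 also: Huh7 hepatoma cells carrying a hepatitis C replication reporter with no stimulus; test concentration not given here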
[12] = Pseudomonas biofilm growth suppression – PAO1 strain, BacTiter-Glo luminescence, LB-PBS, primary screen (AID 1144); conditions: P. aeruginosa PAO1 biofilm, 12 h, higher = more signal
[13] = basal CRE-LacZ reporter activity in PC12 – cell-based, unstimulated, primary screen (AID 1145); conditions: no forskolin, luminescence, 4.5 h, higher = more signal, called active from +8 up or from −8 down
[14] = forskolin-driven CRE-LacZ activity in PC12 – cell-based, CRE-LacZ reporter, forskolin-stimulated, primary screen (AID 1146); conditions: luminescence, 4.5 h, higher = more signal, called active from +8 up or from −8 down;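 also: PC12 cells with 6xCRE LacZ reporter stimulated by forskolin 10 µM; beta-galactosidase reporter signal reflecting CREB driven transcription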
[15] = biological target: Streptavidin (Streptomyces avidinii) (UniProt P22629); assay: compounds binding control protein streptavidin – biophysical, small-molecule microarray, 635/667 nm fluorescence, artefact control for SMM compound annotation, primary screen (AID 1147); conditions: higher = more signal;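 also: signal reflects streptavidin binding to arrayed compounds as a control protein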
[16] = probe aInhba binding on compound microarray – biochemical, small-molecule microarray, 635/667 nm fluorescence, primary screen (AID 1148); conditions: higher = more signal;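 also: score merges 667nm spot fluorescence with signal-to-noise for antibody binding to printed compounds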
Torsin-1A (Homo sapiens) [17] = biological target: Torsin-1A (Homo sapiens) (UniProt O14656); assay: TOR1A wild-type binding on microarray – cell lysate, small-molecule microarray, lysate, 635/667 nm, primary screen (AID 1149); conditions: COS7 hTOR1A-WT lysate, 635 nm fluorescence, higher = more signal
Torsin-1A (Homo sapiens) [18] = biological target: Torsin-1A (Homo sapiens) (UniProt O14656); assay: torsin A mutant lysate binding on microarrays – cell lysate, small-molecule microarray, COS7 lysate, 635/667 nm fluorescence, primary screen (AID 1150); conditions: COS7 hTOR1A mutant lysate, 635 nm fluorescence, higher = more signal;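 also: score pools 667 nm emission and signal to noise measuring lysate protein binding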
[19] = system: Sonic hedgehog protein (Shh); assay: Sonic hedgehog microarray binding compounds – biochemical, small-molecule microarray, 635/667 nm fluorescence, primary screen (AID 1151); conditions: 635 nm fluorescence, higher = more signal;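 also: Shh protein binding to compounds spotted on small-molecule microarray slides; score combines spot fluorescence intensity with signal-to-noise across triplicate slides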

Focal adhesion kinase 1 (Homo sapiens), sequence (Q05397 whole entry, looked up): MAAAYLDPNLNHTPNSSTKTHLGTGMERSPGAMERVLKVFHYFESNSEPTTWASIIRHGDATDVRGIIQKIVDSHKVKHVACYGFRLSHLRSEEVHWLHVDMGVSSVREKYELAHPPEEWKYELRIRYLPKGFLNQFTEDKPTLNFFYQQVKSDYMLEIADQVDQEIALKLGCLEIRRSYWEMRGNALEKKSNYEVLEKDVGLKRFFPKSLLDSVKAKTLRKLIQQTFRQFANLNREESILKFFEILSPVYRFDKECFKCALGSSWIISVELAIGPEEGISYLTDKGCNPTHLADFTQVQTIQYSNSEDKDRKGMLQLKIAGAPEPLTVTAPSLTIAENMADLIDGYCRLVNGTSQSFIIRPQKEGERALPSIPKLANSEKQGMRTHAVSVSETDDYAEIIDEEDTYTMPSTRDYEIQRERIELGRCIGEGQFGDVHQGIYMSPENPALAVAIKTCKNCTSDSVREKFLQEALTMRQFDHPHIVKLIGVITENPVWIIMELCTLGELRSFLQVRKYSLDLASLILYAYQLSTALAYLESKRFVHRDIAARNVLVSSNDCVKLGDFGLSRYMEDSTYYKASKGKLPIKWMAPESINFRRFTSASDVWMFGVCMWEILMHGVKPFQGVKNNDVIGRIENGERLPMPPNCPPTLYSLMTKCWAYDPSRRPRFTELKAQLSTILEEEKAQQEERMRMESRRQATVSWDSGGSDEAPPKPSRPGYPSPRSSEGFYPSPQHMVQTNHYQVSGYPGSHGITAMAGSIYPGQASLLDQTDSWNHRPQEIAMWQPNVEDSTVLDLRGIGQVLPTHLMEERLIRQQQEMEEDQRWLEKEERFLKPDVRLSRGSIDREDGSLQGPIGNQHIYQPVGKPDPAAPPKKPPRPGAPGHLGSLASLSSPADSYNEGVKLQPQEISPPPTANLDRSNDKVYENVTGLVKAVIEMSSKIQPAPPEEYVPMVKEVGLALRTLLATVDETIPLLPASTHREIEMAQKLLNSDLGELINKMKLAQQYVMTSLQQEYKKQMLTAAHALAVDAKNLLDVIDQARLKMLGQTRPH
Luciferin 4-monooxygenase (Photinus pyralis), sequence (P08659 whole entry, looked up): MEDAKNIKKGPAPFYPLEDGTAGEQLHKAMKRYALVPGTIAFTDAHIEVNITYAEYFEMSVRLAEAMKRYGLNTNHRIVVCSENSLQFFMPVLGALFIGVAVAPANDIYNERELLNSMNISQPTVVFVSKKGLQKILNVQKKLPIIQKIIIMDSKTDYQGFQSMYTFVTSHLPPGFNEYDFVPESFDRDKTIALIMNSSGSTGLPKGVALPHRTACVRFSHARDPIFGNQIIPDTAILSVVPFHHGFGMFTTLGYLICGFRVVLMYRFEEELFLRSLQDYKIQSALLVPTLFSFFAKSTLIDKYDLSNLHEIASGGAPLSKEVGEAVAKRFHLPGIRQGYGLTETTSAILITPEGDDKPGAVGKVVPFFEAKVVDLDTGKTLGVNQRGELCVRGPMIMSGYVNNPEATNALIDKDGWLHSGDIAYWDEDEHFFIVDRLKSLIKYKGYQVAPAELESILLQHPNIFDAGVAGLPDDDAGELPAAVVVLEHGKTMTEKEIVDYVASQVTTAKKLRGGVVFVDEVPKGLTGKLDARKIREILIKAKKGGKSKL
Torsin-1A (Homo sapiens), sequence (O14656 whole entry, looked up): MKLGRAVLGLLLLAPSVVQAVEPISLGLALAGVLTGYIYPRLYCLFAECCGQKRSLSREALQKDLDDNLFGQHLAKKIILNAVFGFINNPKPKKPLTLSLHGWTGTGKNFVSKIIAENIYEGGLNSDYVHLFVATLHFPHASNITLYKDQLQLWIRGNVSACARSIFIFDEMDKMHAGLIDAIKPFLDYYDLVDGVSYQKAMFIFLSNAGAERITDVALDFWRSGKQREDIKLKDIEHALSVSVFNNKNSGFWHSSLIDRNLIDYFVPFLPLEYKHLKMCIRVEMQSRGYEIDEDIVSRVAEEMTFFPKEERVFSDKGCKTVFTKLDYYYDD
Streptavidin (Streptomyces avidinii), sequence (P22629 whole entry, looked up): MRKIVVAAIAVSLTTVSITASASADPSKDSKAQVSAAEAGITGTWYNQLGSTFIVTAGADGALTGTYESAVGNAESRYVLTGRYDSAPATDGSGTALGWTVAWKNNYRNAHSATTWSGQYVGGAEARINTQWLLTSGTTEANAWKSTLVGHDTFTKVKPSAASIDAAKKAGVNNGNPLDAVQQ
Follistatin (Homo sapiens), sequence (P19883 whole entry, looked up): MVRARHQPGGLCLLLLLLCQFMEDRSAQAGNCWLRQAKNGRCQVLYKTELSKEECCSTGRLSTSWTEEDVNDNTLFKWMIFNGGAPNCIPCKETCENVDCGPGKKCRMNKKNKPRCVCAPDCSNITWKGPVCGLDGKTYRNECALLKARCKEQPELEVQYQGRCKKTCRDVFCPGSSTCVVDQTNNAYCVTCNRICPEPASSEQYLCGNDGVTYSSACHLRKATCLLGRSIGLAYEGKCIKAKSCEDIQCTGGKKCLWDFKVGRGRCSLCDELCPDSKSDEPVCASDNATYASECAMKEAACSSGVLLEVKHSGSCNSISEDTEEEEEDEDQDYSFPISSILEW
Fibroblast growth factor 2 (Homo sapiens), sequence (P09038 whole entry, looked up): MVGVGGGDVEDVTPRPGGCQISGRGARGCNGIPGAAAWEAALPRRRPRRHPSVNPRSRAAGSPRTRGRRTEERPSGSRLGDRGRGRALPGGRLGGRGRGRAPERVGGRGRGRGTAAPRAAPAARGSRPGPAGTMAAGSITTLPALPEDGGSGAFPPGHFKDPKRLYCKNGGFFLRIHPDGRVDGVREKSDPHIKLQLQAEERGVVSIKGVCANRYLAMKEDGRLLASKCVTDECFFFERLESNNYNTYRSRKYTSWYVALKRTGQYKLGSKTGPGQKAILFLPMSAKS

Compound | composite z-score [1] | composite z-score [2] | composite z-score [3] | composite z-score [4] | composite z-score [5] | composite z-score [6] | z-score [7] | composite z-score (Lefty1) | composite z-score [8] | z-score [9] | composite z-score [10] | z-score [11] | z-score [12] | z-score [13] | z-score [14] | composite z-score [15] | composite z-score [16] | composite z-score (Torsin-1A (Homo sapiens) [17]) | composite z-score (Torsin-1A (Homo sapiens) [18]) | composite z-score [19]
CCOC(=O)[C@H]1C[C@H]2O[C@@]23C[C@H]1C(=O)N1CCCC1[C@@H]3O[Si](C)(C)C(C)(C)C (stereo not given in full) | -0.288 | -0.311 | -0.349 | -0.466 | -0.068 | -0.0656 | -0.341 | 0.225 | -0.339 | 0.261 (inactive) | -0.489 | -2.14 (inactive) | 0.209 (inactive) | -1.59 (inactive) | -0.852 (inactive) | -0.266 | -0.245 | -0.235 | -0.178 | 1.1
CCCCC(CC)C(O)C1C=CC2C(=O)N(c3ccccc3)C(=O)C2N1Nc1ccccc1 (stereo not given) | 0.804 | 1.19 | 0.462 | 0.881 | 0.858 | -0.411 | -0.99 | -0.249 | 1.15 | -0.15 (inactive) | 0.0653 | -2.93 (inactive) | -0.569 (inactive) | 0.253 (inactive) | 0.011 (inactive) | 0.948 | 0.103 | -0.311 | 0.178 | -0.751
Cc1ccc(S[C@]2(C(=O)NCCN3CCOCC3)CC(=O)N(Cc3cc(C(F)(F)F)cc(C(F)(F)F)c3)[C@@H]2c2ccc(CO)cc2I)cc1 | -1.02 | -0.27 | 0.414 | -0.46 | 0.016 | -1.13 | 0.164 | -0.304 | 0.0101 | 1.31 (inactive) | -0.314 | -2.42 (inactive) | -0.956 (inactive) | 0.389 (inactive) | -0.0376 (inactive) | -0.71 | -0.183 | -2 | 0.561 | -0.4
CC(c1ccccc1)C(O)C1C=CC2C(=O)NC(=O)C2N1Nc1ccccn1 (stereo not given) | 1.28 | 0.997 | -0.0073 | 0.675 | 1.12 | 0.458 | 0.845 | 0.335 | 0.528 | -1.64 (inactive) | 0.211 | 1.25 (inactive) | -1.1 (inactive) | -0.329 (inactive) | -1.03 (inactive) | 0.0932 | 0.0906 | 0.763 | 0.197 | 0.341
O=C1OCC=C[C@H]2OC34C=CCN(c5ccc6ccccc6c5)C(=O)[C@H]3N(CCCO)C(=O)[C@@H]4[C@@H]12 (stereo not given in full) | -0.349 | -0.92 | -0.409 | -0.669 | 0.0786 | -0.989 | -0.506 | -0.11 | -0.645 | -0.18 (inactive) | -0.701 | -2.14 (inactive) | 0.179 (inactive) | 0.337 (inactive) | 0.27 (inactive) | -0.835 | -0.0675 | -1.69 | -1.38 | -0.372
CN(C)CCCCNC(=O)[C@H]1C[C@H]2C(=O)N[C@@H](Cc3ccccc3)C(=O)N2[C@H]1c1ccc(O)cc1 | 0.499 | 1.16 | -0.366 | 0.986 | 1.34 | 1.64 | -0.884 | 1.31 | 1.2 | 0.999 (inactive) | 0.335 | -2.14 (inactive) | -1.49 (inactive) | -1.9 (inactive) | -0.32 (inactive) | 1.34 | -0.128 | 1.87 | 0.734 | 2.09
C=CC[C@@H](OC(=O)Nc1ccc(OC)cc1)c1ccc(O)c2ccccc12 | 0.235 | 1.17 | 2 | 0.656 | 1.39 | 1.94 | -1.3 | 1.35 | 0.542 | -6.72 (inactive) | 0.42 | -4.89 (inactive) | -1.39 (inactive) | 1.01 (inactive) | 4.3 (inactive) | 0.737 | 0.241 | 1.31 | 0.625 | 2.03
O=C1C2C=CC(C(O)c3ccc(B(O)O)cc3)N(Nc3ccccc3)C2C(=O)N1c1ccccc1 (stereo not given) | 0.56 | -0.935 | 1.44 | -0.0877 | 0.0669 | -0.581 | -1.4 | -0.698 | -0.0504 | -0.331 (inactive) | -0.0341 | -2.7 (inactive) | -1.06 (inactive) | 0.24 (inactive) | 1.11 (inactive) | 0.471 | -0.0797 | -0.138 | -0.724 | -0.661
CS(=O)(=O)CCOC(=O)C1=CC(CCCO)=CC(c2cccs2)N(Cc2cc3c(cc2Br)OCO3)C=C1C(=O)OCCS(C)(=O)=O (stereo not given) | 1.16 | 1.21 | 1.11 | 1.01 | 1.28 | 0.564 | 1.26 | 1.22 | 1.05 | -1.16 (inactive) | 0.567 | -1.26 (inactive) | 0.00546 (inactive) | -0.583 (inactive) | 0.72 (inactive) | 2.16 | 0.086 | 1.3 | 1.16 | 0.759
O=C1OCCC=C[C@H]2OC34C=CCN(Cc5ccccc5)C(=O)[C@H]3N(CCCCCO)C(=O)[C@@H]4C12 (stereo not given in full) | 0.206 | 0.702 | 1.95 | -1.44 | -0.618 | -1.16 | 0.758 | 0.475 | 0.809 | 0.0657 (inactive) | -0.733 | 0.409 (inactive) | -1.86 (inactive) | -0.216 (inactive) | -0.732 (inactive) | -0.636 | -0.128 | 2.82 | 2.07 | -0.211
